In assay [1] the test system is MILI (PIWIL2) piRISC loaded with piRNA #1 (26 nt). In words: pre-steady-state target cleavage rate (min^-1); guide: piRNA #1 5'p-UGAGGUAGUAGGUUGUAUAGUAUCCA; higher = faster piRNA-guided slicing of the target. To be noted: auxiliary factor: 500 nM mouse GTSF1. In a few lines:
(§1)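 Cleave-'n-Seq: 1 nM active affinity-purified piRISC with one synthetic guide and 0.1 nM transcribed, DNA-blocked target RNA library were mixed, with or without 500 nM GTSF1 partner protein, in HEPES–potassium acetate buffer at 33 °C for 0–8 or 0–960 min. Uncleaved targets were sequenced and normalised to depth and to weakly complementary targets, three trials were pooled, and k3 was capped at 0.0001 min^-1. The pre-steady-state cleavage rate was fitted […].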

For assay [2], the system named is EfPiwi piRISC loaded with piRNA #1 (26 nt). Put plainly: pre-steady-state target cleavage rate (min^-1); auxiliary factor: 500 nM Ephydatia muelleri Gtsf1; guide: piRNA #1 5'p-UGAGGUAGUAGGUUGUAUAGUAUCCA; MIWI and MILI are mouse PIWI proteins and EfPiwi is from a freshwater sponge; tags in brackets are library labels; higher = faster piRNA-guided slicing of the target. The method in brief:
as §1

The results in this text go back to the supplement of paper PMC10338343.

± gives the standard deviation.

On to GGAGACCAUACUAUACAACGUACUACCUGA, for which the “pre-steady-state target cleavage rate” value in assay [1] is 0.011 ± 0.0036; in assay [2], 0.00457 ± 0.0027.
The matching figures for GGAGUGGAUACUAUACGACCUACUACCUCA: 0.135 ± 0.0095 and 0.0922 ± 0.036.
For GGAGAGGAUACUAUACAUCCUACUACCACA the same measures were 0.0843 ± 0.016 and 0.00374 ± 0.0014.
The matching figures for GGAGUGGAUUCUAUACAAGCUACUACCUCA: 0.228 ± 0.013 and 0.00371 ± 0.0019.
For GGAGACGAUACUUAUCAACCUACUACCUCA, the “pre-steady-state target cleavage rate” value in assay [1] came to 0.148 ± 0.013; in assay [2], 0.00522 ± 0.0041.
The matching figures for GGAGUGGAUUCUAUACUACCUACUACCUCA: 0.155 ± 0.0078 and 0.00505 ± 0.0034.
For GGAGACCUUUCUAUACAACCUACUACCUGA the same measures were 0.0728 ± 0.013 and 0.0049 ± 0.0044.
The matching figures for GGAGACGAUACUAUACAAUCUACUACCUCA: 0.131 ± 0.0093 and 0.00912 ± 0.0039.
As for GGAGUGCAUACUAUACAACCUACUACGUCA, the “pre-steady-state target cleavage rate” value was determined as 0.0632 ± 0.0079 in assay [1] and 0.00318 ± 0.0018 in assay [2].
For the sequence GGAGACCUUACAUACAACCUACUACCUCA, the “pre-steady-state target cleavage rate” value in assay [1] stood at 0.0259 ± 0.0067; in assay [2] it was 0.00863 ± 0.0045.
Take GGAGACGAUUCUAUACAACCAACUACCUCA: the “pre-steady-state target cleavage rate” value in assay [1] is 0.00752 ± 0.0023; in assay [2] it was 0.00258 ± 0.0018.
For GGAGACGAUACUAUACAACCUACACCUCA the same measures were 0.00588 ± 0.0025 and 0.00474 ± 0.0027.
Turning to GGAGACGAUGCUAUACAACCUACUACCUCA, the “pre-steady-state target cleavage rate” value was determined as 0.194 ± 0.021 in assay [1] and 0.00734 ± 0.0042 in assay [2].
As for GGAGAGGAUACUAUACAACCUACUUCCUCA, the “pre-steady-state target cleavage rate” value worked out at 0.0124 ± 0.0047 in assay [1] and 0.00514 ± 0.0026 in assay [2].
For GGAGACCUAACUAUACAAGCUACUACCUCA the same measures were 0.206 ± 0.02 and 0.00482 ± 0.0028.
For GGAGUGGAUACUAUACCACCUACUACCUCA the same measures were 0.188 ± 0.012 and 0.0104 ± 0.004.
For GGAGACCUAUCCUAUACAACCUACUACCUCA, the “pre-steady-state target cleavage rate” value in assay [1] came to 0.106 ± 0.011; in assay [2] it was 0.0903 ± 0.032.
GGAGAGGAUACUAUACAUCCUACUACGUCA: the “pre-steady-state target cleavage rate” value amounted to 0.00995 ± 0.003 in assay [1] and 0.00405 ± 0.0018 in assay [2].
For “GGAGACCUAUGAAUACAACCUACUACCUCG [g2:g18:cont:t1G]” the same measures were 0.0085 ± 0.002 and 0.00485 ± 0.004.
Take GGAGUGGAUACUAUACAACCUAGAACCUCA: the “pre-steady-state target cleavage rate” value in assay [1] was 0.0036 ± 0.0022; in assay [2], 0.00464 ± 0.0024.
For GGAGACCAUACUAUACAACCUACUACCACA the same measures were 0.231 ± 0.029 and 0.00574 ± 0.002.
For GGAGUGGAUACAUUACAACCUACUACCUCA the same measures were 0.152 ± 0.012 and 0.00715 ± 0.0034.
As for GGAGACGAUUCUAUACUACCUACUACCUCA, the “pre-steady-state target cleavage rate” value in assay [1] came to 0.213 ± 0.011; in assay [2], 0.00459 ± 0.0029.
For GGAGAGGAUACUAUUCAACCUUCUACCUCA the same measures were 0.00949 ± 0.0023 and 0.0031 ± 0.0028.
For GGAGACGUUACUAUACAACCAACUACCUCA the same measures were 0.0041 ± 0.002 and 0.00407 ± 0.0025.
The matching figures for GGAGUGGAUACUAUACAUCCUUCUACCUCA: 0.0293 ± 0.0033 and 0.00476 ± 0.0022.
Take GGAGACCAUAUUAUACAACCUACUACCUCA: the “pre-steady-state target cleavage rate” value in assay [1] worked out at 0.188 ± 0.015; in assay [2], 0.116 ± 0.036.
